The source of these data is paper PMC12431657, “Discovery and mechanistic insights of dibenzoylmethane as a broad spectrum inhibitor of coronavirus” (PLOS Pathogens, 2025).

For the assay, the system named is HCoV-OC43. More on the design: species or system RD. Particulars: 24 h, 10 µM; inhibitor.
For the compound `CC1=C[C@]23C(=O)[C@@H](C=C(COC(=O)c4ccccc4)[C@@H](O)[C@]2(O)[C@H]1OC(=O)c1ccccc1)[C@H]1[C@@H](C[C@H]3C)C1(C)C` [Ingenol 3,20-dibenzoate, ingenol 3,20-dibenzoate], the “OC43 Inhibition rate” value is listed as 82.9. The value for `C=C1C(=O)O[C@@H]2[C@H]3O[C@]3(C)CC/C=C(\C)CC[C@@H]12` [Parthenolide] was 36.9; that for `Cc1c([C@H](C)[C@@H]2NC[C@@H](C)C[C@H]2O)ccc2c1C[C@H]1[C@H]2CC=C2C[C@@H](O)CC[C@@]21C` [Veratramine, veratramine] was 77.2.
